We go through six molecules from PubChem BioAssay.

Calls of active or inactive are those of the source.

Assay [1] deals with Human papillomavirus type 1a protein E7 (residues 44-93). Description: small molecules binding HPV E7 44-93 – biochemical, small-molecule microarray, residues 44-93, 635 nm fluorescence, primary screen (AID 1108).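 Note: E7 fragment applied at 1 µg/mL in TBST for 1 h at 4 C; score combines spot fluorescence with its signal to noise ratio.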 The settings on record: fluorescence 635 nm, higher = more signal.
Assay [2] in a line: hepatitis C replication reporter changes, two-sided – Huh7 cells, luciferase reporter, HCV replication inhibitor project, primary screen (AID 1109).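 Note: huh7 hepatoma cells harbouring a luciferase neomycin HCV replicon reporter; luciferase luminescence as measure of HCV replicon replication; test concentration not given here.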 The note with it: Huh7 HCV replicon luciferase reporter, 48 h; higher = more signal. On the technique in general: A reporter such as luciferase makes a cellular process visible.
Assay [3] concerns the target Left-right determination factor 2 (Homo sapiens) (UniProt O00292). The assay can be described thus: small molecules binding LEFTY2 protein – biochemical, small-molecule microarray, 635 nm fluorescence scan, primary screen (AID 1110). The note with it: higher = more signal.
The target in assay [4] is Calmodulin-1 (Homo sapiens) (UniProt P0DP23). The assay can be described thus: small molecules binding calmodulin-1 with EGTA – biochemical, small-molecule microarray, Cy5-labelled CALM1, profiling panel (AID 1111).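 Note: labelled calmodulin applied in Tris saline Tween buffer holding calcium plus EGTA and DTT.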 The settings on record: Cy5-CALM1 binding fluorescence, higher = more signal.
The target is the same in assay [5]. Description: small molecules binding Ca-loaded calmodulin-1 – biochemical, small-molecule microarray, Cy5-labelled CALM1, plus calcium, artefact control for SMM control-protein annotation, profiling panel (AID 1112).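 Note: score merges spot fluorescence with signal to noise from triplicate slides.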 The note with it: Cy5-CALM1 binding fluorescence, higher = more signal.
The nature of assay [6]: probe aWnt5a binding to arrayed compounds – biochemical, biotinylated probe, 635/667 nm fluorescence, primary screen (AID 1113).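 Note: score merges 667 nm fluorescence intensity with signal-to-noise per printed feature.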 The note with it: small-molecule microarray, higher = more signal.
The nature of assay [7]: probe aShh binding to arrayed compounds – biochemical, biotinylated probe, 635/667 nm fluorescence, primary screen (AID 1114).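 Note: probe is biotin-labelled aShh protein from a stem cell growth factor screen; measures binding of labelled protein to compounds printed on the slide; score merges feature fluorescence at 667 nm with signal-to-noise.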 The settings on record: small-molecule microarray, higher = more signal.
Assay [8] in a line: probe aNog binding to arrayed compounds – biochemical, biotinylated probe, 635/667 nm fluorescence, primary screen (AID 1115).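 Note: probe is biotinylated aNog protein used at 0.15 µg/mL for 1 h at 4 C; z-score combines 667 nm fluorescence of each spot with its signal to noise.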 The settings on record: small-molecule microarray, higher = more signal.
Assay [9] concerns the target Torsin-1A-interacting protein 1 (Homo sapiens) (UniProt Q5JTV8). Description: compound microarray binding of lysate hLAP1 – cell lysate, small-molecule microarray, COS7 lysate, 635/667 nm fluorescence, primary screen (AID 1116). The note with it: 635 nm fluorescence, higher = more signal.
Assay [10] addresses Alpha-bungarotoxin (Bungarus multicinctus) (UniProt P60615). Description: compounds binding labelled alpha-BTX control protein – biochemical, small-molecule microarray, Alexa647 label, 635/667 nm fluorescence, artefact control for SMM control protein annotation, profiling panel (AID 1117). The settings on record: alpha-BTX-A647 binding fluorescence, higher = more signal.
The target of another assay is Albumin (Bos taurus) (UniProt P02769). Description: compounds binding labelled BSA control protein – biochemical, small-molecule microarray, Alexa647 label, 635/667 nm fluorescence, artefact control for SMM control protein annotation, profiling panel (AID 1118).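 Note: score merges 667 nm emission intensity and signal-to-noise per printed compound spot.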 The settings on record: BSA-A647 binding, fluorescence 635 nm, higher = more signal.
Albumin (Bos taurus), sequence (P02769 whole entry, looked up): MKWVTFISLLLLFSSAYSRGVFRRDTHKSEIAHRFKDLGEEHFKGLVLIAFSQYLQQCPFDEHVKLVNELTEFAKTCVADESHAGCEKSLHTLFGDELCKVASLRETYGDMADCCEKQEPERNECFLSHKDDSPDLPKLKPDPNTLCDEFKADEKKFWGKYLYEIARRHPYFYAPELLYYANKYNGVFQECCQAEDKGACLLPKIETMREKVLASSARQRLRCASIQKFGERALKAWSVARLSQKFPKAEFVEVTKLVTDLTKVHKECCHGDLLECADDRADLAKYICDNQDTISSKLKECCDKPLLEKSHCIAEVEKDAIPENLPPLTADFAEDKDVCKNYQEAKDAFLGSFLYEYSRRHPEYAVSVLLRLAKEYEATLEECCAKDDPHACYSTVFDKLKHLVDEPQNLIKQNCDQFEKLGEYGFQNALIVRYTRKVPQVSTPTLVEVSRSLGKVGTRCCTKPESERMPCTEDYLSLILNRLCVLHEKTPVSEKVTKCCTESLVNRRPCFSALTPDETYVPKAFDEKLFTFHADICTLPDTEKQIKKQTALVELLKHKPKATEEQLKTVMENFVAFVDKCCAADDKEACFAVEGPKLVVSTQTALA
Assay [11] is described as follows: probe aXIP binding to arrayed compounds – biochemical, NeuroSMM set, 635/667 nm fluorescence, primary screen (AID 1119).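 Note: probe is the protein aXip251-270 applied at 1 µg/mL to compound-printed slides; binding of probe to printed compounds measured as 667 nm fluorescence plus signal to noise.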 The note with it: small-molecule microarray, higher = more signal, called active from +8 up or from −8 down.
A short description of assay [12]: probe aNOTCH3 binding on compound microarray – biochemical, small-molecule microarray, 635/667 nm fluorescence, primary screen (AID 1120).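 Note: probe is a biotin-tagged antibody raised against NOTCH3 rather than NOTCH3 protein; score merges spot fluorescence near 667 nm with spot signal to noise.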 The settings on record: higher = more signal.
Assay [13] is described as follows: probe aNOTCH2 binding on compound microarray – biochemical, small-molecule microarray, 635/667 nm fluorescence, primary screen (AID 1121).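 Note: score merges feature fluorescence read at 667 nm with its signal to noise.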 The settings on record: higher = more signal.
In assay [14] the target is Carbonic anhydrase 2 (Homo sapiens) (UniProt P00918). The assay can be described thus: compounds binding carbonic anhydrase 2 – biochemical, small-molecule microarray, Alexa647-labelled CAII, profiling panel (AID 1122). The settings on record: CAII-A647 binding fluorescence, higher = more signal.
Assay [15] in a line: COS7 lysate on small-molecule microarray, probe aHis, 635 nm (AID 1123).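 Note: z-score combines 667nm fluorescence intensity with signal-to-noise per printed compound spot.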 The note with it: COS7 cell lysate, fluorescence, higher = more signal.
A short description of assay [16]: probe aLAP1 signal on lysate-treated microarray – cell lysate, small-molecule microarray, COS7 lysate, primary screen (AID 1124).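 Note: lysate comes from COS7 cells expressing LAP1 and is applied at 0.3 µg/mL; score merges spot fluorescence near 667 nm with signal-to-noise over triplicate slides.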 The settings on record: probe aLAP1, fluorescence, higher = more signal.
For the next assay, the system named is Sam68 (KHDRBS1). The assay can be described thus: compounds binding KHDRBS1 protein – biochemical, small-molecule microarray, 635 nm fluorescence, primary screen (AID 1125).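 Note: score merges 667 nm channel intensity with signal to noise over triplicate slides.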 The settings on record: higher = more signal.
The test system of assay [17] is Chordin-like protein 2 (CHRDL2). Description: compounds binding chordin-like 2 – biochemical, small-molecule microarray, 635 nm fluorescence, primary screen (AID 1126).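 Note: printed compound slides probed with Chrdl2 protein at 4 µg/mL for 1 h at 4 C; score merges 667 nm emission intensity with signal to noise over three replicate slides.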 The settings on record: fluorescence 635 nm, higher = more signal.
Assay [18] addresses Concanavalin-A (Canavalia ensiformis) (UniProt P02866). The assay can be described thus: compounds binding concanavalin A lectin – biochemical, small-molecule microarray, Alexa647 label, 635 nm, artefact control for SMM control protein annotation, primary screen (AID 1127).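 Note: z combines 667 nm emission intensity with signal-to-noise across three replicate slides.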 The settings on record: ConA-A647 binding fluorescence, higher = more signal.

Alpha-bungarotoxin (Bungarus multicinctus), sequence (P60615 whole entry, looked up): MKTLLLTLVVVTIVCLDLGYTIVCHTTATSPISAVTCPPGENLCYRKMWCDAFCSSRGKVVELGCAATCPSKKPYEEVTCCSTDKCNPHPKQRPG
Left-right determination factor 2 (Homo sapiens), sequence (O00292 whole entry, looked up): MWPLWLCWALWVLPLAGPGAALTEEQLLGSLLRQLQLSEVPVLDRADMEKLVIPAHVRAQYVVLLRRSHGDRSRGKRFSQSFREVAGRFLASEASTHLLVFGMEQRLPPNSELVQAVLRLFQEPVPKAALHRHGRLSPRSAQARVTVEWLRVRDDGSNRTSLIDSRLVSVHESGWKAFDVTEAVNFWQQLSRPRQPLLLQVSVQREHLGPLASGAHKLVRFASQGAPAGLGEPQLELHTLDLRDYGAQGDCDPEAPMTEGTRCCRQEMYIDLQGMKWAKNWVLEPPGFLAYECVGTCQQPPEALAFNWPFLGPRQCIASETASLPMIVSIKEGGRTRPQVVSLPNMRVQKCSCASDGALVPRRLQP
Torsin-1A-interacting protein 1 (Homo sapiens), sequence (Q5JTV8 whole entry, looked up): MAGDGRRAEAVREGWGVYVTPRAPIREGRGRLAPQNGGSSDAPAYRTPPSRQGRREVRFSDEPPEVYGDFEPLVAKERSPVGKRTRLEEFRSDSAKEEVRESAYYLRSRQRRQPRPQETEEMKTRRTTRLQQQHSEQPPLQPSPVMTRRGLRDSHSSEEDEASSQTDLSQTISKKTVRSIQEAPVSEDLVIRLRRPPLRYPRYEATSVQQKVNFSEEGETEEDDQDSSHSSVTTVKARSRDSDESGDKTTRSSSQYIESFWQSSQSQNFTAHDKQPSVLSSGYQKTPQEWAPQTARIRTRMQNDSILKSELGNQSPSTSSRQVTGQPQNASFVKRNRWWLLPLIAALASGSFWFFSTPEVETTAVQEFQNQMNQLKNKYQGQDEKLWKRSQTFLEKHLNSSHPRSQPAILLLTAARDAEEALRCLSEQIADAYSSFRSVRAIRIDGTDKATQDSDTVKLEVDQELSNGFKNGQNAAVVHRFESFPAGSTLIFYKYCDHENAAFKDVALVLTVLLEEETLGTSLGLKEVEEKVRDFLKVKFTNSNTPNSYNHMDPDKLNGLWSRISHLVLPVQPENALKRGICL
Concanavalin-A (Canavalia ensiformis), sequence (P02866 whole entry, looked up): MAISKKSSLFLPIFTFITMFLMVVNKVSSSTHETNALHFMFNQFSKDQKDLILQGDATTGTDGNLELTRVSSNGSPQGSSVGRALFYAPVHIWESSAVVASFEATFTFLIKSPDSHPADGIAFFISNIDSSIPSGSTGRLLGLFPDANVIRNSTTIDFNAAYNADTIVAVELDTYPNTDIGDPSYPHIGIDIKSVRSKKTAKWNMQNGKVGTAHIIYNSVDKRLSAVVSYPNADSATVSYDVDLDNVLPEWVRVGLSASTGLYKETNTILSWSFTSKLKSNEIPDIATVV

`O=C1C2C=CC(C(O)c3ccccc3)N(n3cnnc3)C2C(=O)N1Cc1ccccc1` (stereo not given): the composite z-score in [1] is -0.447; in [3], -0.237; in [4], 0.206; in [5], -0.372; in assay [6], 0.0357; in [7] it was -0.0594. In addition, the composite z-score in [8] is 0.319; in assay [9], 0.327; in assay [10] it was 0.449; with Albumin (Bos taurus) it was 0.878; in [12], 0.0562; in assay [13], -0.0136. Further, the composite z-score was 0.565 in assay [14]; 0.775 in assay [15]; -0.333 in assay [16]; -0.493 in the assay with Sam68 (KHDRBS1); 0.0921 in [17]; 0.161 in assay [18]. Further, the z-score in [2] is 0.573. In addition, in [11], the composite Z-score is 0.0912 (inactive).

`C=CCOC(=O)[C@@H]1[C@H]2C(=O)O[C@H](c3ccccc3)[C@H](c3ccccc3)N2[C@H](c2ccc(OCCOC(=O)[C@H]3C[C@H]4C(=O)N[C@@H](CCCCNC(C)=O)C(=O)N4[C@H]3c3ccc(O)cc3)cc2)[C@@]12C(=O)Nc1ccc(I)cc12`: the composite z-score was 1.39 in [1]; 0.576 in [3]; 0.419 in assay [4]; 0.232 in assay [5]; -0.104 in assay [6]; -0.232 in assay [7]. Moreover, the composite z-score in assay [8] was -0.0496; in assay [9], 0.818; in [10], 1.07; in the assay with Albumin (Bos taurus), -0.239; in assay [12], 0.0222; in assay [13] it was -0.0662. Also, the composite z-score is 0.374 in assay [14]; 0.877 in assay [15]; 0.278 in assay [16]; 1.28 in the assay on Sam68 (KHDRBS1); 1.15 in assay [17]; 0.499 in assay [18]. This molecule returned a z-score in assay [2] of -1.66. In addition, the composite Z-score in assay [11] is 0.396 (inactive).

For the molecule `COC(=O)[C@@]1(Cc2ccc(OC)cc2)[C@H]2c3cc(C(=O)N(C)C)n(CCc4ccc(OC)c(Br)c4)c3C[C@H]2CN1C(=O)c1ccccc1`, the composite z-score was 1.33 in assay [1]; -0.239 in assay [3]; 2.23 in [4]; 1.54 in assay [5]; 0.36 in [6]; 2.03 in assay [7]. Also, the composite z-score in [8] stood at 1.19; in [9], 1.73; in assay [10], 1.98; with Albumin (Bos taurus) it was 1.11; in [12], 0.831; in [13], 0.395. Also, the composite z-score is 0.718 in [14]; 2.9 in assay [15]; 0.482 in assay [16]; 1.29 in the assay on Sam68 (KHDRBS1); -1.11 in assay [17]; 1.2 in [18]. The molecule further returned a z-score in assay [2] of -2.54. Moreover, the composite Z-score in assay [11] is -0.665 (inactive).

Take `CC(=O)NCCCC[C@@H]1NC(=O)[C@@H]2C[C@H](C(=O)NCCCCCCN(C)C)[C@H](c3ccc(O)cc3)N2C1=O`: the composite z-score in [1] was -0.0336; in assay [3], 0.73; in assay [4], -0.158; in assay [5] it was -1.14; in [6] it was -0.201; in [7], 0.0712. The composite z-score in [8] was 1.01; in assay [9], 1.84; in assay [10], 1.65; in the assay with Albumin (Bos taurus), -0.853; in assay [12], -0.0396; in [13] it was 0.112. In addition, the composite z-score in assay [14] is 0.57; in assay [15] it was 1.92; in assay [16] it was -0.234; with Sam68 (KHDRBS1), 1.32; in assay [17], 1.44; in assay [18] it was 1.21. This molecule returned a z-score in assay [2] of 1.08. Besides, the composite Z-score in [11] was 0.67 (inactive).

As for `CCC1=C2CN(Cc3ccccc3Br)[C@@H]([C@@H](O)Cc3ccccc3)C2C=CCC1` (stereo not given in full), the composite z-score in [1] was 1.38; in assay [3], 0.473; in [4], 0.417; in [5], -0.419; in assay [6], -0.148; in [7], -0.0709. Further, the composite z-score was -0.278 in [8]; -0.131 in [9]; 0.616 in assay [10]; 0.714 with Albumin (Bos taurus); -0.0277 in [12]; -0.123 in assay [13]. Besides, the composite z-score is 0.366 in [14]; 1.01 in assay [15]; -0.0566 in assay [16]; 1.3 with Sam68 (KHDRBS1); 0.611 in assay [17]; 0.646 in assay [18]. Also, the z-score in assay [2] is -2.97. For the same molecule, the composite Z-score in assay [11] is 1.22 (inactive).

For `O=C1OCC=C[C@H]2OC34C=CCN(Cc5ccccc5)C(=O)[C@H]3N(CCO)C(=O)[C@@H]4[C@@H]12` (stereo not given in full), the composite z-score in assay [1] is 0.257; in assay [3] it was -0.864; in assay [4], -0.289; in assay [5], 0.822; in [6], -0.144; in assay [7], -0.134. Moreover, the composite z-score in assay [8] is -0.182; in [9], -0.459; in assay [10], -0.38; in the assay with Albumin (Bos taurus), 0.661; in assay [12], -0.248; in [13] it was -0.177. Moreover, the composite z-score is 0.824 in assay [14]; 0.666 in assay [15]; -0.0963 in assay [16]; -0.72 in the assay on Sam68 (KHDRBS1); -1.82 in assay [17]; -0.403 in assay [18]. This molecule also yielded a z-score in assay [2] of -0.877. Further, the composite Z-score in assay [11] is 0.383 (inactive).
